The record followed here is the supplement of paper PMC8728848.

Assay in all cases: glycan array binding signal (z-score within array); higher = stronger binding
Common to all, as to conditions: glycan notation: IUPAC condensed, linker removed

Assay [1] addresses GlcNAc(b1-4)GlcNAc(b1-4)GlcNAc. The method, boiled down:
(§1)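 Glycan array data were curated from 3228 arrays in the Consortium for Functional Glycomics database and kept only where the protein sequence was available. Glycan names were converted to IUPAC-condensed notation, and columns mapping to the same glycan were averaged. The binding signal is a within-array Z-score, averaged across arrays of the same protein sequence at different concentrations or buffers and across linkers. Negative Z-scores can be read as non-binding.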

In assay [2] the target is GlcNAc(b1-6)Gal(b1-4)GlcNAc. A digest of the protocol:
as §1

For assay [3], the target named is Kdn(a2-3)Gal(b1-4)Glc. The method, boiled down:
as §1

The target of assay [4] is Man(a1-2)Man(a1-3)[Man(a1-2)Man(a1-6)]Man. A digest of the protocol:
as §1

Assay [5] concerns the target MurNAc(b1-4)GlcNAc. A digest of the protocol:
as §1

Assay [6] deals with Neu5Ac(a2-3)Gal. The method, boiled down: as §1
The target in assay [7] is Neu5Ac(a2-3)Gal(b1-3)GlcNAc(b1-4)Gal(b1-4)Glc. The method, boiled down: as §1
For assay [8], the target named is Neu5Ac(a2-3)Gal(b1-3)[Fuc(a1-4)]GlcNAc(b1-3)Gal(b1-4)[Fuc(a1-3)]GlcNAc. The method, boiled down:
as §1

For assay [9], the target named is Neu5Ac(a2-3)Gal(b1-3)[Neu5Ac(a2-6)]GlcNAc(b1-3)[Fuc(a1-3)[Gal(b1-4)]GlcNAc(b1-6)]Gal(b1-4)Glc. The method, boiled down:
as §1

In assay [10] the target is Neu5Ac(a2-3)Gal(b1-3)]Neu5Ac(a2-3)Gal(b1-4)]GlcNAc. A digest of the protocol: as §1
Assay [11] deals with Neu5Ac(a2-3)Gal(b1-4)GlcNAc(b1-3)Gal(b1-4)GlcNAc(b1-6)[Gal(b1-3)]GalNAc. A digest of the protocol: as §1
The target of assay [12] is Neu5Ac(a2-3)Gal(b1-4)[Fuc(a1-3)]GlcNAc(b1-2)Man. The method, boiled down: as §1
The target of assay [13] is Neu5Ac(a2-3)Gal(b1-4)[Fuc(a1-3)]GlcNAc(b1-3)Gal(b1-4)[Fuc(a1-3)]GlcNAc(b1-3)Gal(b1-4)[Fuc(a1-3)]GlcNAc. The method, boiled down:
as §1

Assay [14] concerns the target Neu5Ac(a2-3)Gal(b1-4)[Fuc(a1-3)]GlcNAc(b1-6)[Neu5Ac(a2-3)Gal(b1-3)]GalNAc. The method, boiled down:
as §1

Assay [15] has as its target Neu5Ac(a2-6)Gal(b1-4)GlcNAc(b1-2)Man. A digest of the protocol: as §1
Assay [16] addresses Neu5Ac(a2-6)Gal(b1-4)GlcNAc(b1-3)Gal(b1-4)GlcNAc. A digest of the protocol: as §1
Assay [17] addresses Neu5Ac(a2-6)Gal(b1-4)GlcNAc(b1-3)Gal(b1-4)GlcNAc(b1-3)[Neu5Ac(a2-6)Gal(b1-4)GlcNAc(b1-3)Gal(b1-4)GlcNAc(b1-6)]GalNAc. A digest of the protocol:
as §1

Assay [18] concerns the target Neu5Ac(a2-6)Gal(b1-4)GlcNAc(b1-3)Gal(b1-4)GlcNAc(b1-6)[Gal(b1-3)]GalNAc. The method, boiled down:
as §1

For assay [19], the target named is Neu5Ac9Ac(a2-6)Gal(b1-4)GlcNAc. A digest of the protocol:
as §1

Assay [20] has as its target Neu5Gc(a2-8)Neu5Gc(a2-3)Gal(b1-4)GlcNAc(b1-3)Gal(b1-4)GlcNAc. A digest of the protocol: as §1

This excerpt belongs to a sample that is enriched for the strongest signals.

B1: F17-L (Escherichia coli) (protein)
chain: GPDDYVPSQIAVNTSTLPGVVIGPADAHTYPRVIGELAGTSNQYVFNGGAIALMRGKFTPALPKIGSITYTFHQGNSRDSSDFDIYDIGVSGLGIIIGMAGYWPATPLVPINSSGIYIDPVGANTNPNTYNGATASFGARLFVAFVATGRLPNGYITIPTRQLGTILLEAKRTSLNNKGLTAPVMLNGGRIQVQSQTHHHHHH
With B1, the “glycan array binding signal (z-score)” value in [1] is -0.131; in assay [2] it was 0.019; in assay [3], -0.136; in assay [4], -0.153; in [5], 4.16; in assay [6], -0.099. Moreover, the “glycan array binding signal (z-score)” value is -0.075 in [7]; 0.865 in assay [8]; -0.114 in assay [9]; 0.01 in [10]; -0.139 in assay [11]; -0.12 in assay [12]. Also, the “glycan array binding signal (z-score)” value was -0.119 in [13]; -0.152 in [14]; -0.134 in [15]; -0.069 in assay [16]; -0.014 in assay [17]; -0.112 in assay [18]. Moreover, the figures for the “glycan array binding signal (z-score)” value in [19] and in assay [20] were -0.133 and -0.129, respectively.
